PubChem BioAssay AID1700 (The Scripps Research Institute Molecular Screening Center, 2009)
The whole screen tested about 290,000 compounds, of which about 670 (0.23%) were called active. This is one part of a sample in which actives are shown more often than they occur. Unmarked numbers belong to inactive results.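 The calls were made as follows: active = inhibition above a per-plate limit of that plate's mean compound inhibition plus 3 SD (cut at about 60% in these data); inactive = the rest.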

test: suppression of KLF5 promoter-driven luciferase – DLD-1 cells, luminescence, primary screen (AID 1700); conditions: DLD-1 KLF5 promoter-luciferase reporter, at 5 µM, active compounds read high;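 also: 0% = DMSO wells and 100% = LY294002 at 200 µM; higher means less KLF5 promoter-driven luciferase light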

Row | SMILES | inhibition
1 | O=C1NC(=O)C(CCc2ccccn2)(Cc2cccc(Cl)c2Cl)C(=O)N1c1ccc(Br)cc1 (stereo not given) | -5.72%
2 | COc1ccc(N2C(=O)/C(=C/c3ccco3)C(=O)NC2=S)cc1 | -5.05%
3 | COc1cc2nc(N3CCN(C(=O)[C@@H]4CCCO4)CC3)nc(N)c2cc1OC | -16.5%
4 | CCN(CC)c1ccc([N+](=O)[O-])c2cccnc12 | -21%
5 | CCCCCCCCCCCCn1ccc(=N)cc1 | 75.9% (active)
